Results filed as inconclusive are left out. Calls of active or inactive are those of the source. Unless noted, the call rests on the fitted dose curve; in most records, active means well fitted curve in the direction sought with a large enough effect in the repeat runs; inconclusive means weak or mixed curves; inactive means no such curve, though single readings can be large; an effect the other way counts as inactive or inconclusive.
Key:
[1] = qHTS assay to identify small molecule agonists of the TGF-beta/Smad signaling pathway - cell viability counter screen (AID 1346829); further: top concentration of the series differs between compounds; nearly all actives have a fitted effect of over 45% in size
In short: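 Tox21 qHTS format: SBE-bla HEK 293T cells treated with DMSO-dissolved compounds for 5 hr; CellTiter-Glo luminescence after 30 min at room temperature.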

[2] = qHTS assay to identify small molecule agonists of the TGF-beta/Smad signaling pathway (AID 1346859; active means well fitted activation curve with a large enough effect in the signal ratio in the repeat runs, not every such curve was filed as active; the % refers to the signal ratio; further: series mostly up to about 77 µM)
In short: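 Smad-responsive beta-lactamase reporter cells (HEK 293T) received compounds from DMSO stocks after overnight attachment, were incubated 5 hr, then treated 2 hr with FRET substrate before dual-emission fluorescence measurement (405 nm excitation).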

[3] = target: Thyrotropin-releasing hormone receptor (Homo sapiens) (UniProt P34981); experiment: qHTS assay to identify small molecule antagonists of the thyrotropin-releasing hormone receptor (TRHR) signaling pathway (AID 1346877; active means well fitted inhibition curve with a large enough effect in the repeat runs, not every such curve was filed as active; further: series mostly up to about 51 µM)
Sequence of Thyrotropin-releasing hormone receptor (Homo sapiens) (P34981 whole entry, looked up): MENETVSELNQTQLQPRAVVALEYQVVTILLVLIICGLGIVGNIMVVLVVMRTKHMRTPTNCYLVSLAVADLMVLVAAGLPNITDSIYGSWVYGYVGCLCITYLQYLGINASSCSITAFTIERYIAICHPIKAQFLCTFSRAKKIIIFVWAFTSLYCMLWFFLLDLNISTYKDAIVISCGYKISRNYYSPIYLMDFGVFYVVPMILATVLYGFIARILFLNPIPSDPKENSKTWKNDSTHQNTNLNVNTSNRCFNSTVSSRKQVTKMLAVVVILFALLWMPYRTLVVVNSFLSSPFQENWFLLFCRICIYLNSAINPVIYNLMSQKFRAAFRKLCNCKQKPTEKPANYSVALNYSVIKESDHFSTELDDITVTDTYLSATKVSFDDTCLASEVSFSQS
In short: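 Calcium signal in dye-loaded TRHR/HEK293 cells; compounds added 5 min before TRH (1 nM final); fluorescence monitored 3 min at 1 s steps.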

[4] = target: Thyrotropin-releasing hormone receptor (Homo sapiens) (UniProt P34981); experiment: qHTS assay to identify small molecule agonists of the thyrotropin-releasing hormone receptor (TRHR) signaling pathway (AID 1346891; calls by dose curve;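 further: HEK293 cells expressing TRHR with calcium dye readout; series mostly up to about 58 µM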)
In short: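 Agonist-mode calcium mobilisation screen: TRHR-transfected HEK293 cells cultured overnight (18 h), dye-loaded for 2 h at 37 °C, exposed to compounds, and monitored by fluorescence for 3 min.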

[5] = Human pregnane X receptor (PXR) small molecule agonists, qHTS cell viability counter screen (AID 1346977); further: nearly all actives have a fitted effect of over 50% in size
In short: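 Measures live-cell protease fluorescence (CellTiter-Fluor) in PXR-Luc HepG2 cells treated 24hr with compounds at 37C. Cells had 5hr to attach before pin transfer of DMSO solutions.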

[6] = Caspase-3/7 induction in HepG2 cells by small molecules, qHTS assay (AID 1346978); further: nearly all actives have a fitted effect of over 15% in size
In short: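 Wild-type HepG2 cells (2,000/well) were settled 5 h at 37 C, 5% CO2, then exposed to compounds in DMSO for 17 h. Caspase-3/7 activity was read by luminescence 30 min after adding Caspase-Glo 3/7 reagent at room temperature.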

[7] = Caspase-3/7 induction in CHO-K1 cells by small molecules, qHTS cell viability counter screen (AID 1346979); further: nearly all actives have a fitted effect of over 35% in size
In short: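 In the same wells as the caspase read, viability of compound-treated wild-type CHO-K1 cells was assessed using CellTiter-Fluor, added after 16hr at 37C and measured by fluorescence following 1hr further incubation.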

[8] = Caspase-3/7 induction in CHO-K1 cells by small molecules, qHTS assay (AID 1346980); further: nearly all actives have a fitted effect of over 15% in size
In short: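 Wild-type cells were seeded at 1,500 per well and settled 5 hr at 37 C, 5% CO2, then exposed to DMSO-dissolved compounds for 17 hr. Caspase-Glo 3/7 reagent was added, and luminescence was read after 30min at room temperature.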

[9] = Caspase-3/7 induction in HepG2 cells by small molecules, qHTS cell viability counter screen (AID 1346981); further: series mostly up to about 92 µM; nearly all actives have a fitted effect of over 30% in size
In short: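 After a 5-hr attachment period at 37 C and 5% CO2, wild-type HepG2 cells received compounds in DMSO. Sixteen hours later CellTiter-Fluor was dispensed and the fluorescent signal quantified after a further hour.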

[10] = target: Nuclear receptor subfamily 1 group I member 2 (Homo sapiens) (UniProt O75469); experiment: Human pregnane X receptor (PXR) small molecule agonists, qHTS assay (AID 1346982); further: nearly all actives have a fitted effect of over 35% in size
Sequence of Nuclear receptor subfamily 1 group I member 2 (Homo sapiens) (O75469 whole entry, looked up): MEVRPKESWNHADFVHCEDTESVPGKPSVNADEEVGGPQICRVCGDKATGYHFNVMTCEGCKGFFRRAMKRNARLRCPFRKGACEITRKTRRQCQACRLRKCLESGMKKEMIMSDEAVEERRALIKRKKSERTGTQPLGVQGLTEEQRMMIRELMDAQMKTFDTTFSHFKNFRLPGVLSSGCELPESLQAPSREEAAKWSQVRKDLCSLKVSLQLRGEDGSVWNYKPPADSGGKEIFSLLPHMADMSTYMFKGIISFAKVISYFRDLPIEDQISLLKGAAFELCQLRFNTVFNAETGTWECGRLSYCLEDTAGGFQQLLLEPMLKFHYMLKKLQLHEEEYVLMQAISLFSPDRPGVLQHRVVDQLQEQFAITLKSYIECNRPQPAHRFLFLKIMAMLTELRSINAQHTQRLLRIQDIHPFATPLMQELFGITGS
In short: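 Tox21 qHTS; PXR-Luc HepG2; compounds pinned from DMSO; 24 hr, 37 C; ONE-Glo luciferase detection, 30 min room temperature.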

[11] = target: Cytochrome P450 2C19 (Homo sapiens) (UniProt P33261); experiment: Cytochrome P450 Family 2 Subfamily C Member 19 (CYP2C19) small molecule antagonists: luciferase reporter qHTS assay (AID 1671197); further: series mostly up to about 120 µM; nearly all actives have a fitted effect of over 65% in size
Sequence of Cytochrome P450 2C19 (Homo sapiens) (P33261 whole entry, looked up): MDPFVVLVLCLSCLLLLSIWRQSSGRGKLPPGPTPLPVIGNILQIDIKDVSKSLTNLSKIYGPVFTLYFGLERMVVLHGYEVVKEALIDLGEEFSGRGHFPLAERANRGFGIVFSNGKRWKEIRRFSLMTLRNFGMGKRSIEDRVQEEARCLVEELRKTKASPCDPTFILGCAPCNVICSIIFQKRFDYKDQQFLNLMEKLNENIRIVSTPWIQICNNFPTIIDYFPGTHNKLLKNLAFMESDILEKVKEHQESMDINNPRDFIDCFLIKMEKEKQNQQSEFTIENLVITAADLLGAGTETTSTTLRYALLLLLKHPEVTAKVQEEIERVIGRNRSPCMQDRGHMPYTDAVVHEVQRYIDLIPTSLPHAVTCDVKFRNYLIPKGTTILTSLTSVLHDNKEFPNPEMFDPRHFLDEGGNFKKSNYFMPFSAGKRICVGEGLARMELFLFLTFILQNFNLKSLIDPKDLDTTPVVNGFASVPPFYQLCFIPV
In short: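 Relative luminescence units recorded 20 min after the detection reagent stopped a 1 h, 37C CYP2C19 reaction on proluciferin substrate, which was started by NADPH regeneration following 10 min room-temperature compound preincubation; ketoconazole positive control.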

[12] = target: Cytochrome P450 2C9 (Homo sapiens) (UniProt P11712); experiment: Cytochrome P450 Family 2 Subfamily C Member 9 (CYP2C9) small molecule antagonists: luciferase reporter qHTS assay (AID 1671198); further: nearly all actives have a fitted effect of over 50% in size; further: potency means the concentration at half of the fitted maximal effect
Sequence of Cytochrome P450 2C9 (Homo sapiens) (P11712 whole entry, looked up): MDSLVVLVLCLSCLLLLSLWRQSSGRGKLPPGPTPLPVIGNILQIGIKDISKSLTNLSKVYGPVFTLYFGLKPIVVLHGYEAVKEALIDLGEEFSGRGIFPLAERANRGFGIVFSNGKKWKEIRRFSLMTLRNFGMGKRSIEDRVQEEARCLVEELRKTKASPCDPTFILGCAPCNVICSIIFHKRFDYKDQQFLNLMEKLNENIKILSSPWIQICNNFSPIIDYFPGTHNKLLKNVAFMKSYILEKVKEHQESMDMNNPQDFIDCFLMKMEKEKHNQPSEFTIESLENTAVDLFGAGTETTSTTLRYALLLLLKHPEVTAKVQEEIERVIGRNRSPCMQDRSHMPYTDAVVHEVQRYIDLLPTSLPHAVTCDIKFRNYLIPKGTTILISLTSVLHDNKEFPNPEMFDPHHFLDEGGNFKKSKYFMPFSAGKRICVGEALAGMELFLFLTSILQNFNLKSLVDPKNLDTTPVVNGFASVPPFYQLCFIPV
In short: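 CYP2C9 activity was measured with a P450-Glo proluciferin substrate. Enzyme–substrate mix was held with compound for 10 min at room temperature, then NADPH regeneration solution was added for 1 h at 37C. Luciferin product was read as luminescence.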

[13] = target: Cytochrome P450 1A2 (Homo sapiens) (UniProt P05177); experiment: Cytochrome P450 Family 1 Subfamily A Member 2 (CYP1A2) small molecule antagonists: luciferase reporter qHTS assay (AID 1671199); further: nearly all actives have a fitted effect of over 50% in size; further: potency means the concentration at half of the fitted maximal effect
Sequence of Cytochrome P450 1A2 (Homo sapiens) (P05177 whole entry, looked up): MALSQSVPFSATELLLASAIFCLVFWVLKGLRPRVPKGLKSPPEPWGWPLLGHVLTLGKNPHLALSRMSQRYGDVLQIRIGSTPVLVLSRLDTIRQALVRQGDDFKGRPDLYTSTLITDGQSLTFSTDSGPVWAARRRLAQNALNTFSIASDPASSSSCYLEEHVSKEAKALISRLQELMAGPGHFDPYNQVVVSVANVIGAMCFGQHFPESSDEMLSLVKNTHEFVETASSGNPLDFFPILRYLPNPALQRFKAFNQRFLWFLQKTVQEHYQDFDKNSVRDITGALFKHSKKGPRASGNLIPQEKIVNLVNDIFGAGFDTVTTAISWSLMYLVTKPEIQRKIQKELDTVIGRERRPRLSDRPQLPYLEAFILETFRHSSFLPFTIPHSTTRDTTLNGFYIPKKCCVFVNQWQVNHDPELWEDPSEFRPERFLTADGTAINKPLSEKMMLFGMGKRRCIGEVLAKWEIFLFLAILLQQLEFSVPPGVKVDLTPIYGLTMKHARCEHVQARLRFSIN
In short: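 Room-temperature CYP1A2 reaction with proluciferin substrate: compounds added from DMSO, 10 min preincubation, NADPH regeneration for 1 h. Luciferin detection reagent then added; luminescence recorded as RLU.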

[14] = target: Voltage-gated inwardly rectifying potassium channel KCNH2 (Homo sapiens) (UniProt Q12809); experiment: Human Ether-a-go-go-Related Gene (hERG) channel small molecule antagonists: fluorescence cell-based qHTS assay (AID 1671200);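 further: hERG-expressing U2OS cells given a thallium stimulus after FluxOR II dye loading; series mostly up to about 77 µM; nearly all actives have a fitted effect of over 50% in size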
Sequence of Voltage-gated inwardly rectifying potassium channel KCNH2 (Homo sapiens) (Q12809 whole entry, looked up): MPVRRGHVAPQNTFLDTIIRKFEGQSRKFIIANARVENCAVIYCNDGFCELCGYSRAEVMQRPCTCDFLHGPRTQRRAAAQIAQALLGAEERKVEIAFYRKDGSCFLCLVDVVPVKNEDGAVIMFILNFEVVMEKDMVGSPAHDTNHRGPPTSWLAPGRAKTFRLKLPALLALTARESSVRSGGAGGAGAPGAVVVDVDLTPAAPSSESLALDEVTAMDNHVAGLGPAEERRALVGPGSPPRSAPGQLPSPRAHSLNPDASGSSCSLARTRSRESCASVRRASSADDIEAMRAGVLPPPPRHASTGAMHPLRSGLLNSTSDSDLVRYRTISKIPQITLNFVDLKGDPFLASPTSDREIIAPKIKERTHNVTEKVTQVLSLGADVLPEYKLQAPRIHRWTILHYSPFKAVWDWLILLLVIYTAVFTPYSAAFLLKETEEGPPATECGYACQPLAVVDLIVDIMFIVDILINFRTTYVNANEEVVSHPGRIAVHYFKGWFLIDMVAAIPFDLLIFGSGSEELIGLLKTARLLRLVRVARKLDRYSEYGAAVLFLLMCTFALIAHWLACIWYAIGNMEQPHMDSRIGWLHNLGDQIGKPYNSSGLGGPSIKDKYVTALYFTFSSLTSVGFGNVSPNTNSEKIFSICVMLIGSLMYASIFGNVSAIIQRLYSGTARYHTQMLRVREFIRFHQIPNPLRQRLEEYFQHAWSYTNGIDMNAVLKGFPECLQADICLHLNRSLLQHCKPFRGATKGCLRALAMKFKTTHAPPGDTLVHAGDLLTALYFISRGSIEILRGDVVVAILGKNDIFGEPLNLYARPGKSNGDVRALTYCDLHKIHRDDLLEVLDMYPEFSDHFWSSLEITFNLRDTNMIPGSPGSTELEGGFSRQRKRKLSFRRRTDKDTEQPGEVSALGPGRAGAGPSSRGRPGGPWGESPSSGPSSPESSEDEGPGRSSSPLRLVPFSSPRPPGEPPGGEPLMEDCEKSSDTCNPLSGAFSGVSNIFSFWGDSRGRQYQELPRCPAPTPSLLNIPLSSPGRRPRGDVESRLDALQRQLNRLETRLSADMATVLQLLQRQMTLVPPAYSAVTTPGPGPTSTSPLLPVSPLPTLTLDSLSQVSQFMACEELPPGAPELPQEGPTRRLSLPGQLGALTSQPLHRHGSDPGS
In short: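 Quantitative HTS in hERG-U2OS cells: thallium entry through the channel reports activity, read as continuous 480/540 nm fluorescence over 2 min after stimulus addition.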

[15] = target: Cytochrome P450 2D6 (Homo sapiens) (UniProt P10635); experiment: Cytochrome P450 Family 2 Subfamily D Member 6 (CYP2D6) small molecule antagonists: luciferase reporter qHTS assay (AID 1671196)
Sequence of Cytochrome P450 2D6 (Homo sapiens) (P10635 whole entry, looked up): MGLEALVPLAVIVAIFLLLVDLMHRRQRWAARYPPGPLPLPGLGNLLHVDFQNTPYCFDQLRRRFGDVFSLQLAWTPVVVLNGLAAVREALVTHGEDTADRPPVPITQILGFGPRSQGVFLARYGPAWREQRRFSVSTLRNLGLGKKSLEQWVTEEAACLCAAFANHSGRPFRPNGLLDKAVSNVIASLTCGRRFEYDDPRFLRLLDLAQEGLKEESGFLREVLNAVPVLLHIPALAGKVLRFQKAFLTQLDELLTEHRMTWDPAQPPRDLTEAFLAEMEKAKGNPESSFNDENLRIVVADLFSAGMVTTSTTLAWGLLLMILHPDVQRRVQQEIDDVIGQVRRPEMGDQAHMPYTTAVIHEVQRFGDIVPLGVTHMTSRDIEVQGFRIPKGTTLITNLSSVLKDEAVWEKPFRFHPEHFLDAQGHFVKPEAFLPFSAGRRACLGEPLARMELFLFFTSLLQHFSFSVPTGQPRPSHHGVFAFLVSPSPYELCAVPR
In short: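 Room-temperature luminescent CYP2D6 activity assay: compound preincubated 10 min with enzyme–substrate mix, NADPH-initiated reaction 1 h, detection reagent 20 min before reading.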

[16] = target: Cytochrome P450 3A4 (Homo sapiens) (UniProt P08684); experiment: Cytochrome P450 Family 3 Subfamily A Member 4 (CYP3A4) small molecule antagonists: luciferase reporter qHTS assay (AID 1671201)
Sequence of Cytochrome P450 3A4 (Homo sapiens) (P08684 whole entry, looked up): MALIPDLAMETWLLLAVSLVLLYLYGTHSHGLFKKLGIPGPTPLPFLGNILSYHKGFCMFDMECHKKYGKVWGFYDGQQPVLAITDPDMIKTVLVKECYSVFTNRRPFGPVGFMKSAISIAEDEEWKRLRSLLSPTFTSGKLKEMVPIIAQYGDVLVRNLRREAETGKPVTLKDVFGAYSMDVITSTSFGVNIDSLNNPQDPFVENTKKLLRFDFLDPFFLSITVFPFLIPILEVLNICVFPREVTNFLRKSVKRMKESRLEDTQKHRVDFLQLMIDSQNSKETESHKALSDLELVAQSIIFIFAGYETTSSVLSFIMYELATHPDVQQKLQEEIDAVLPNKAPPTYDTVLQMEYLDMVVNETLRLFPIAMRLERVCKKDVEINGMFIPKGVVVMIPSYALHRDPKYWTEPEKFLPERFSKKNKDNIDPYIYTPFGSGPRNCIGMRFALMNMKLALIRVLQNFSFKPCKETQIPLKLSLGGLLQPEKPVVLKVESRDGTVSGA
In short: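 Inhibition of CYP3A4 is measured as loss of light: the enzyme converts a proluciferin substrate to luciferin, detected luminescently. Reaction ran 1 h at room temperature with NADPH regeneration after a 10 min compound preincubation.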

[17] = target: Nuclear receptor subfamily 1 group I member 2 (Rattus norvegicus) (UniProt Q9R1A7); experiment: Rat pregnane X receptor (rPXR) activation by small molecules, qHTS assay (AID 1346983); conditions: rPXR luciferase reporter cells, One-Glo luminescence, 24 h; max activation: hits give high values; further: nearly all actives have a fitted effect of over 20% in size
Sequence of Nuclear receptor subfamily 1 group I member 2 (Rattus norvegicus) (Q9R1A7 whole entry, looked up): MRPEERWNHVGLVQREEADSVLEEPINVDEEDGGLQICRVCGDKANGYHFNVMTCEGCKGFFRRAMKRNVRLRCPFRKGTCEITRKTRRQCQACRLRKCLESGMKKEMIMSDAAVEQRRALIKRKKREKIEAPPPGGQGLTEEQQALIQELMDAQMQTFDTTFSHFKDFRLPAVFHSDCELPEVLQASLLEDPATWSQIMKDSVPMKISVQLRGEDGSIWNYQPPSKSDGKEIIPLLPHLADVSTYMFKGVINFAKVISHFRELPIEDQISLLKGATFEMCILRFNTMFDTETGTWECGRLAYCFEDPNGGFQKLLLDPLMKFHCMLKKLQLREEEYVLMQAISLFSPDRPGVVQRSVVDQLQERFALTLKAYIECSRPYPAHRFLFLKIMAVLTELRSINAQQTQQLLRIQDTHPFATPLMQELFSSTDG
In short: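 Cell-based rPXR luciferase reporter assay, 2,000 cells per well, rested 5hr at 37 C before compound addition in DMSO, then 24 hr at 37 C. One-Glo reagent was added and luminescence read after 30 min at room temperature.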

[18] = target: Nuclear receptor subfamily 1 group I member 2 (Homo sapiens) (UniProt O75469); experiment: CYP3A4 induction through human pregnane X receptor (PXR) by small molecules, qHTS assay (AID 1346984); further: nearly all actives have a fitted effect of over 40% in size
In short: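 Cells (DPX-2; HepG2 with PXR element plus CYP3A4-promoter luciferase) settled 5hr, then were treated 24hr at 37C. A 3hr, 3uM-final Luciferin-IPA step preceded luminescence measurement with One-Glo.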
On the % scale 0 is the no-effect control and ±100 the full control effect.

Cc1nc([N+](=O)[O-])cn1-c1ccc([N+](=O)[O-])cc1
inactive: outcome [1] | outcome [2] | outcome [3] | outcome [4] | Potency [5] | outcome [6] | Potency [7] | outcome [8] | Potency [9] | Potency [10] | Potency [11] | Potency [12] | Potency [13] | Potency [14]

C1=CCC(c2ccccc2)CC1 (stereo not given)
inactive: outcome [1] | outcome [2] | outcome [3] | outcome [4] | Potency [5] | outcome [6] | Potency [7] | outcome [8] | Potency [9] | Potency [10] | Potency [15] | Potency [11] | Potency [12] | Potency [14] | Potency [16]

C1=C\CC/C=C\CC/1
inactive: outcome [1] | outcome [2] | outcome [3] | outcome [4] | Potency [5] | outcome [6] | Potency [7] | outcome [8] | Potency [9] | Potency [10] | Potency [15] | Potency [11] | Potency [12] | Potency [13] | Potency [14] | Potency [16]

O=CN1CCOCC1
active: Potency [13] 44.8 µM
inactive: outcome [1] | outcome [2] | outcome [3] | outcome [4] | Potency [5] | outcome [6] | Potency [7] | outcome [8] | Potency [9] | Potency [10] | Potency [15] | Potency [11] | Potency [12] | Potency [14]

F[Si-2](F)(F)(F)(F)F
inactive: outcome [1] | outcome [2] | outcome [3] | outcome [4] | Potency [5] | outcome [6] | Potency [7] | outcome [8] | Potency [9] | max activation [17] -2.73% | outcome [18] | Potency [15] | Potency [11] | Potency [12] | Potency [13] | Potency [14] | Potency [16]

CCOC(=O)CCCCCCCCC(=O)OCC
inactive: outcome [1] | outcome [2] | outcome [3] | outcome [4] | Potency [5] | outcome [6] | Potency [7] | outcome [8] | Potency [10] | Potency [15] | Potency [14]
active: Potency [12] 31.7 µM | Potency [13] 44.8 µM

CC(C)=CC(C)(C)C
inactive: outcome [1] | outcome [2] | outcome [3] | outcome [4] | Potency [5] | outcome [6] | Potency [7] | outcome [8] | Potency [9] | Potency [10] | Potency [12] | Potency [16]

Nc1cc(C(=O)O)ccc1Cl
inactive: outcome [1] | outcome [2] | outcome [3] | outcome [4] | Potency [5] | outcome [6] | Potency [7] | outcome [8] | Potency [9] | Potency [10] | Potency [12] | Potency [13] | Potency [14] | Potency [16]

CC(C)SCc1ccco1
inactive: outcome [1] | outcome [2] | outcome [3] | outcome [4] | Potency [5] | outcome [6] | Potency [7] | outcome [8] | Potency [10] | Potency [15] | Potency [11] | Potency [12] | Potency [13] | Potency [14] | Potency [16]

Cn1c(=O)c2c(ncn2CC2OCCO2)n(C)c1=O
inactive: outcome [1] | outcome [2] | outcome [3] | outcome [4] | Potency [5] | outcome [6] | outcome [8] | Potency [9] | Potency [10] | max activation [17] 6.17% | outcome [18] | Potency [15] | Potency [12] | Potency [16]

CCCCCCCCCCCCCCCC(=O)NCCO
inactive: outcome [1] | outcome [2] | outcome [3] | outcome [4] | Potency [5] | outcome [6] | outcome [8] | Potency [9]

O=C(Oc1ccccc1C(=O)O)c1ccccc1O
inactive: outcome [1] | outcome [2] | outcome [3] | outcome [4] | Potency [5] | outcome [6] | outcome [8] | Potency [9] | Potency [10] | max activation [17] -2.38% | outcome [18] | Potency [15] | Potency [13] | Potency [14] | Potency [16]

C[C@H]1O[C@H](O[C@H]2[C@H](O)[C@@H](O)[C@@H](O[C@H]3[C@H](O)[C@@H](O)[C@H](O)O[C@@H]3CO)O[C@@H]2CO)[C@H](O)[C@@H](O)[C@@H]1N[C@H]1C=C(CO)[C@@H](O)[C@H](O)[C@H]1O
inactive: outcome [1] | outcome [2] | outcome [3] | outcome [4] | Potency [5] | outcome [6] | Potency [7] | outcome [8] | Potency [9] | max activation [17] -1.07% | Potency [15] | Potency [11] | Potency [12] | Potency [13] | Potency [14]

CC(=O)N1CCN(c2ccc(O)cc2)CC1
inactive: outcome [1] | outcome [2] | outcome [3] | outcome [4] | Potency [5] | outcome [6] | Potency [7] | outcome [8] | Potency [9] | Potency [10] | Potency [14] | Potency [16]
active: Potency [13] 24.5 µM

CCCCCC1CCCC(=O)O1 (stereo not given)
inactive: outcome [1] | outcome [2] | outcome [3] | outcome [4] | Potency [5] | outcome [6] | Potency [7] | outcome [8] | Potency [10] | Potency [15] | Potency [12] | Potency [14] | Potency [16]

C/C=C(\C)C(=O)OCC/C=C\CC
inactive: outcome [1] | outcome [2] | outcome [3] | outcome [4] | Potency [5] | outcome [6] | Potency [7] | outcome [8] | Potency [10] | Potency [11] | Potency [12] | Potency [14] | Potency [16]

C1CCN2C[C@@H]3C[C@@H](CN4CCCC[C@@H]34)[C@H]2C1
inactive: outcome [1] | outcome [2] | outcome [3] | outcome [4] | Potency [5] | outcome [6] | Potency [7] | outcome [8] | Potency [14]

CCc1nccnc1C
inactive: outcome [1] | outcome [2] | outcome [3] | outcome [4] | Potency [5] | outcome [6] | Potency [7] | outcome [8] | Potency [9] | Potency [10] | Potency [12] | Potency [13] | Potency [14] | Potency [16]

From PubChem BioAssay (Tox21)
